{"source": "paper PMC12864922", "about": "“TDP-43 directly inhibits mRNA accumulation in neurites through modulation of mRNA stability”", "binders": {"B1": {"name": "ENSMUSG00000043670.203|Diras1|6:10;40:44;54:63;69:76;109:113;142:154;178:183;186:190;195:199 (ssRNA)", "RNA": "GGGAGUUCUACAGUCCGACGAUCGCUUCGAUAUCCGCAUGCUAGGGCCACACACCCACCCAGAUGAGGGUGACUUAGAAUUCACACAUUAUGUGCCACACACACACGAUGGCACACACACUGUCUUGGGAUGGGGUGUUCUUGCACCACUUACACAUCUUAGUGAGACCACAGUGUAAGUGGCCCACACACACACACGGGGGGGGCACCUAGACAUUGUGCACACACUCAUACGCUCACACAUUUCAGGGGUGGGUGACACAGGCCUGUCUGAUGAGCACCAGGUCUGUUCCAGGCUGUGGCACUCUUGCGGUCGCACUAGUGUGGAAUUCUCGGGUGUCAAGG"}, "B2": {"name": "ENSMUSG00000043670.215|Diras1 (ssRNA)", "RNA": "GGGAGUUCUACAGUCCGACGAUCGCUUCGAUAUCCGCAUGCUAGUGUCUGUCUUGGGAUGGGGUGUUCUUGCACCACUUUGUGUUCUUAGUGAGACCACAGUGUAAGUGGCCGUGUGUGUGUGUGGGGGGGGGCACCUAGACAUUGUGGUGUGUCUGUAUGGCUCUGUGUUUUCAGGGGUGGGUGACACAGGCCUGUCUGAUGAGCACCAGGUCUGUUCCAGGCUGUGGCAAGCUGGCUCCUGGCUCAGAAGUGACAAAGCUGCAGUACAGAGGCCUCAGUGUGAGGUCAUCACCUCACAGUGCUCUUGCGGUCGCACUAGUGUGGAAUUCUCGGGUGUCAAGG"}, "B3": {"name": "ENSMUSG00000043670.210|Diras1 (ssRNA)", "RNA": "GGGAGUUCUACAGUCCGACGAUCGCUUCGAUAUCCGCAUGCUAGUUUAUGUGCCUGUGUGUGUGGAUGGGUGUGUGUCUGUCUUGGGAUGGGGUGUUCUUGCACCACUUUGUGUUCUUAGUGAGACCACAGUGUAAGUGGCCGUGUGUGUGUGUGGGGGGGGGCACCUAGACAUUGUGGUGUGUCUGUAUGGCUCUGUGUUUUCAGGGGUGGGUGACACAGGCCUGUCUGAUGAGCACCAGGUCUGUUCCAGGCUGUGGCAAGCUGGCUCCUGGCUCAGAAGUGACAAAGCUGCAGUACAGAGCUCUUGCGGUCGCACUAGUGUGGAAUUCUCGGGUGUCAAGG"}, "B4": {"name": "ENSMUSG00000043670.209|Diras1 (ssRNA)", "RNA": "GGGAGUUCUACAGUCCGACGAUCGCUUCGAUAUCCGCAUGCUAUUCUGUGUUUAUGUGCCUGUGUGUGUGGAUGGGUGUGUGUCUGUCUUGGGAUGGGGUGUUCUUGCACCACUUUGUGUUCUUAGUGAGACCACAGUGUAAGUGGCCGUGUGUGUGUGUGGGGGGGGGCACCUAGACAUUGUGGUGUGUCUGUAUGGCUCUGUGUUUUCAGGGGUGGGUGACACAGGCCUGUCUGAUGAGCACCAGGUCUGUUCCAGGCUGUGGCAAGCUGGCUCCUGGCUCAGAAGUGACAAAGCUGCAGUCUCUUGCGGUCGCACUAGUGUGGAAUUCUCGGGUGUCAAGG"}, "B5": {"name": "ENSMUSG00000043670.207|Diras1 (ssRNA)", "RNA": "GGGAGUUCUACAGUCCGACGAUCGCUUCGAUAUCCGCAUGCUAGGUGACUUAGAAUUCUGUGUUUAUGUGCCUGUGUGUGUGGAUGGGUGUGUGUCUGUCUUGGGAUGGGGUGUUCUUGCACCACUUUGUGUUCUUAGUGAGACCACAGUGUAAGUGGCCGUGUGUGUGUGUGGGGGGGGGCACCUAGACAUUGUGGUGUGUCUGUAUGGCUCUGUGUUUUCAGGGGUGGGUGACACAGGCCUGUCUGAUGAGCACCAGGUCUGUUCCAGGCUGUGGCAAGCUGGCUCCUGGCUCAGAAGUGACUCUUGCGGUCGCACUAGUGUGGAAUUCUCGGGUGUCAAGG"}, "B6": {"name": "ENSMUSG00000043670.198|Diras1 (ssRNA)", "RNA": "GGGAGUUCUACAGUCCGACGAUCGCUUCGAUAUCCGCAUGCUAGAGACUGUCCAGGAGACUUGAGUGGCUCCUGGGCCUGUGUCCCACCCAGAUGAGGGUGACUUAGAAUUCUGUGUUUAUGUGCCUGUGUGUGUGGAUGGGUGUGUGUCUGUCUUGGGAUGGGGUGUUCUUGCACCACUUUGUGUUCUUAGUGAGACCACAGUGUAAGUGGCCGUGUGUGUGUGUGGGGGGGGGCACCUAGACAUUGUGGUGUGUCUGUAUGGCUCUGUGUUUUCAGGGGUGGGUGACACAGGCCUGUCUGACUCUUGCGGUCGCACUAGUGUGGAAUUCUCGGGUGUCAAGG"}, "B7": {"name": "ENSMUSG00000043670.208|Diras1 (ssRNA)", "RNA": "GGGAGUUCUACAGUCCGACGAUCGCUUCGAUAUCCGCAUGCUAUUAGAAUUCUGUGUUUAUGUGCCUGUGUGUGUGGAUGGGUGUGUGUCUGUCUUGGGAUGGGGUGUUCUUGCACCACUUUGUGUUCUUAGUGAGACCACAGUGUAAGUGGCCGUGUGUGUGUGUGGGGGGGGGCACCUAGACAUUGUGGUGUGUCUGUAUGGCUCUGUGUUUUCAGGGGUGGGUGACACAGGCCUGUCUGAUGAGCACCAGGUCUGUUCCAGGCUGUGGCAAGCUGGCUCCUGGCUCAGAAGUGACAAAGCCUCUUGCGGUCGCACUAGUGUGGAAUUCUCGGGUGUCAAGG"}, "B8": {"name": "ENSMUSG00000043670.212|Diras1 (ssRNA)", "RNA": "GGGAGUUCUACAGUCCGACGAUCGCUUCGAUAUCCGCAUGCUAGUGUGUGUGGAUGGGUGUGUGUCUGUCUUGGGAUGGGGUGUUCUUGCACCACUUUGUGUUCUUAGUGAGACCACAGUGUAAGUGGCCGUGUGUGUGUGUGGGGGGGGGCACCUAGACAUUGUGGUGUGUCUGUAUGGCUCUGUGUUUUCAGGGGUGGGUGACACAGGCCUGUCUGAUGAGCACCAGGUCUGUUCCAGGCUGUGGCAAGCUGGCUCCUGGCUCAGAAGUGACAAAGCUGCAGUACAGAGGCCUCAGUGUGACUCUUGCGGUCGCACUAGUGUGGAAUUCUCGGGUGUCAAGG"}, "B9": {"name": "ENSMUSG00000043670.211|Diras1 (ssRNA)", "RNA": "GGGAGUUCUACAGUCCGACGAUCGCUUCGAUAUCCGCAUGCUAGUGCCUGUGUGUGUGGAUGGGUGUGUGUCUGUCUUGGGAUGGGGUGUUCUUGCACCACUUUGUGUUCUUAGUGAGACCACAGUGUAAGUGGCCGUGUGUGUGUGUGGGGGGGGGCACCUAGACAUUGUGGUGUGUCUGUAUGGCUCUGUGUUUUCAGGGGUGGGUGACACAGGCCUGUCUGAUGAGCACCAGGUCUGUUCCAGGCUGUGGCAAGCUGGCUCCUGGCUCAGAAGUGACAAAGCUGCAGUACAGAGGCCUCACUCUUGCGGUCGCACUAGUGUGGAAUUCUCGGGUGUCAAGG"}, "B10": {"name": "ENSMUSG00000043670.205|Diras1 (ssRNA)", "RNA": "GGGAGUUCUACAGUCCGACGAUCGCUUCGAUAUCCGCAUGCUACACCCAGAUGAGGGUGACUUAGAAUUCUGUGUUUAUGUGCCUGUGUGUGUGGAUGGGUGUGUGUCUGUCUUGGGAUGGGGUGUUCUUGCACCACUUUGUGUUCUUAGUGAGACCACAGUGUAAGUGGCCGUGUGUGUGUGUGGGGGGGGGCACCUAGACAUUGUGGUGUGUCUGUAUGGCUCUGUGUUUUCAGGGGUGGGUGACACAGGCCUGUCUGAUGAGCACCAGGUCUGUUCCAGGCUGUGGCAAGCUGGCUCCUGCUCUUGCGGUCGCACUAGUGUGGAAUUCUCGGGUGUCAAGG"}}, "note": "In all, about 9,900 sequences were measured (“r (bound/input frequency ratio)”: median about 0.7, highest 2% from about 6.5 on). Only a selection was taken, and the highest values are over-represented in it overall.", "data": [{"molecular_target": "TDP-43 (Homo sapiens, UniProt Q13148 1-414)", "sequence (Q13148 whole entry)": "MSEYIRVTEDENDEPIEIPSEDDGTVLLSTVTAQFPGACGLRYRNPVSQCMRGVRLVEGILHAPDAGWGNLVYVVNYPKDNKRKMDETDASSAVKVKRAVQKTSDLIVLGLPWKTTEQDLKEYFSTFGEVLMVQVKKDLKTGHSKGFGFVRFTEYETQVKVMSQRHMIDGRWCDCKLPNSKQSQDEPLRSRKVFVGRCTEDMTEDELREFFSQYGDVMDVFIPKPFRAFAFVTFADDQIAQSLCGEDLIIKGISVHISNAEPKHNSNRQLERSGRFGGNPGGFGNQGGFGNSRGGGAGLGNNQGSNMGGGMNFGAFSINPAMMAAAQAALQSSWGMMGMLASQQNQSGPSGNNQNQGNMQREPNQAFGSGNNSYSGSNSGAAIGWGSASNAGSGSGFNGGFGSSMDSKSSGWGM", "assay": "RNA Bind-n-Seq with designed 260-mer pool; 25 mM Tris-HCl, 150 mM KCl, 3 mM MgCl2, BSA (printed 500 mg/mL), 20 units/mL SUPERase IN; pH not stated; 500 nM RNA pool, 1 h, 4 C; TDP-43 5, 50, 500 nM; high values mean tight binding", "details": "protein: recombinant; tags: SBP (GST cleaved off with PreScission; pGEX-GST-SBP)", "outline": "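An in vitro-transcribed pool of 260-nt 3′ UTR oligos (500 nM) was incubated for 1 h at 4 °C with recombinant SBP-tagged TDP-43 at 5, 50 or 500 nM held on streptavidin beads. The buffer contained 25 mM Tris-HCl, 150 mM KCl, 3 mM MgCl2, BSA and SUPERase IN. Biotin-eluted bound RNA was sequenced, and binding, R, is each oligo's normalized read abundance in the bound sample over that in input.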", "values": [{"binder": "B1", "binding signal": "1.5 R (bound/input frequency ratio)"}, {"binder": "B2", "binding signal": "3.25 R (bound/input frequency ratio)"}, {"binder": "B3", "binding signal": "5.7 R (bound/input frequency ratio)"}, {"binder": "B4", "binding signal": "5.23 R (bound/input frequency ratio)"}, {"binder": "B5", "binding signal": "8.86 R (bound/input frequency ratio)"}, {"binder": "B6", "binding signal": "4.93 R (bound/input frequency ratio)"}, {"binder": "B7", "binding signal": "7.79 R (bound/input frequency ratio)"}, {"binder": "B8", "binding signal": "6.14 R (bound/input frequency ratio)"}, {"binder": "B9", "binding signal": "5.36 R (bound/input frequency ratio)"}, {"binder": "B10", "binding signal": "7.36 R (bound/input frequency ratio)"}]}]}
